Experiment [1] addresses human Muscarinic, M4 Receptor, CHRM4 (gene 1132) (UniProt P08173). Put plainly: NVS_GPCR_hM4: NovaScreen (NVS) G Protein-Coupled Receptor Assay for human Muscarinic, M4 Receptor (AID 2283274). The essentials:
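Cell-free radioligand displacement using CHO-derived human M4 receptor protein, 1 h after dosing; bound radioactivity by filtration and scintillation counting. Primary screen single 25 uM duplicate, actives followed in concentration series.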

The target of experiment [2] is human Neurokinin, NK2 Receptor, TACR2 (gene 6865) (UniProt P21452). Put plainly: NVS_GPCR_hNK2: NovaScreen (NVS) G Protein-Coupled Receptor Assay for human Neurokinin, NK2 Receptor (AID 2283278).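 Note: actives reduce bound radioligand signal relative to DMSO baseline.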 The essentials:
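Radioligand binding on membranes from CHO cells expressing receptor, filter-based scintillation read 4 h after dosing. Initial duplicate screen at 25 uM, actives in concentration series; loss of signal versus DMSO.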

The target in experiment [3] is human Opioid Receptor Delta 1 (Opiate D1), OPRD1 (gene 4985) (UniProt P41143). The experiment is described as follows: NVS_GPCR_hOpiate_D1: NovaScreen (NVS) G Protein-Coupled Receptor Assay for human Opioid Receptor Delta 1 (Opiate D1) (AID 2283280). The essentials: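 Radioligand displacement on membranes from CHO cells expressing the receptor, read by filter scintillation counting 1 h after dosing. Duplicate single-point screen at 25 uM, then concentration series for actives; loss of signal versus DMSO.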

In experiment [4] the target is Muscarinic acetylcholine receptor M3 (Homo sapiens) (UniProt P20309). Put plainly: NVS_GPCR_hM3: NovaScreen (NVS) G Protein-Coupled Receptor Assay for human Muscarinic, M3 Receptor (AID 2283272). The method in brief:
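Radioligand displacement binding on human M3 receptor in CHO-derived membranes, 1 h incubation, filter-based scintillation counting. Primary screen in duplicate at 25 uM; actives followed up in concentration series; loss of signal versus DMSO.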

Experiment [5] deals with Muscarinic acetylcholine receptor M2 (Homo sapiens) (UniProt P08172). The experiment is described as follows: NVS_GPCR_hM2: NovaScreen (NVS) G Protein-Coupled Receptor Assay for human Muscarinic, M2 Receptor (AID 2283273). The essentials:
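CHO membrane prep, radioligand + test compound, 1 h; filtration, scintillation count. Screen 25 uM duplicate → conc. series for actives. Readout: decrease in binding vs DMSO control.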

Experiment [6] addresses Muscarinic acetylcholine receptor M5 (Homo sapiens) (UniProt P08912). Put plainly: NVS_GPCR_hM5: NovaScreen (NVS) G Protein-Coupled Receptor Assay for human Muscarinic, M5 Receptor (AID 2283275). The method in brief:
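Radioligand displacement on CHO-derived membrane preparations, 1 h, filter-based scintillation counting. Single-concentration duplicate screen at 25 uM; hits (e.g. 30% inhibition) retested in singleton concentration-response up to 50 uM. Loss of binding fitted versus DMSO.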

Experiment [7] concerns the target human Leukotriene B4 Receptor 1 (LTB4-BLT1), LTB4R (gene 1241) (UniProt Q15722). The experiment is described as follows: NVS_GPCR_hLTB4_BLT1: NovaScreen (NVS) G Protein-Coupled Receptor Assay for human Leukotriene B4 Receptor 1 (LTB4-BLT1) (AID 2283271). The method in brief: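 Radioligand displacement binding on receptor extracted from human neutrophils, cell-free, 1 h after dosing; filter-based scintillation counting. Primary screen in duplicate at 25 uM, actives retested in concentration-response up to 50 uM; loss of signal versus DMSO.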

For experiment [8], the target named is human Neurotensin Receptor (NTS), NTSR1 (gene 4923) (UniProt P30989). Put plainly: NVS_GPCR_hNTS: NovaScreen (NVS) G Protein-Coupled Receptor Assay for human Neurotensin Receptor (NTS) (AID 2283279). The essentials: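 Radioligand displacement on human NTSR1 protein from CHO cells, cell-free, 1 h, filter-based scintillation counting. Primary screen at 25 uM in duplicate; hits rerun in concentration-response up to 50 uM.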

Experiment [9] has as its target Neuropeptide Y receptor type 2 (Homo sapiens) (UniProt P49146). The experiment is described as follows: NVS_GPCR_hNPY2: NovaScreen (NVS) G Protein-Coupled Receptor Assay for human Neuropeptide Receptor Y2 (NPY2) (AID 2283277). The method, then: (§1) NVS_GPCR_hNPY2 is a biochemical, single-readout assay that uses extracted gene-proteins from SK-N-MC in a cell-free assay. Measurements were taken 1 hour after chemical dosing in a 96-well plate.NVS_GPCR_hNPY2 is one of one assay component(s) measured or calculated from the NVS_GPCR_hNPY2 assay. It is designed to make measurements of radioligand binding, a form of binding reporter, as detected with scintillation counting signals by Filter-based radiodetection technology.Data from the assay component NVS_GPCR_hNPY2 was analyzed into 1 assay endpoint. This assay endpoint, NVS_GPCR_hNPY2, was analyzed in the positive analysis fitting direction relative to DMSO as the negative control and baseline of activity. […] Furthermore, this assay endpoint can be referred to as a primary readout, because the performed assay has only produced 1 assay endpoint. […]
(§2) Binding assays used specific radioligands (tritiated, iodinated) with non-radioactive competitive displacement ligands in agonist or antagonist protocols (as indicated) and various reference compounds and inhibitors to titrate specific binding to receptors and transporters. Most enzyme assays (CYPs, kinases, phosphatases, proteases, HDACs) used recombinant protein and specific substrates (fluorescence mostly, some colorimetric and radioactive) and inhibitors, followed by a biochemical separation of substrate and product. […]

For experiment [10], the target named is human Neuropeptide Receptor Y1 (NPY1), NPY1R (gene 4886) (UniProt P25929). The experiment is described as follows: NVS_GPCR_hNPY1: NovaScreen (NVS) G Protein-Coupled Receptor Assay for human Neuropeptide Receptor Y1 (NPY1) (AID 2283276). As to the method:
as §1, with “NVS_GPCR_hNPY1” for “NVS_GPCR_hNPY2”, “plate.NVS_GPCR_hNPY1” for “plate.NVS_GPCR_hNPY2”, “NVS_GPCR_hNPY1,” for “NVS_GPCR_hNPY2,”
as §2

Inconclusive results are not listed. Activity calls are given as the source filed them. Rule for the calls: active = hit-call score of the fitted dose curve at least 0.9, where 1 is the maximum; inconclusive = response in the unintended direction; inactive = score below 0.9.

Chain of Muscarinic acetylcholine receptor M3 (Homo sapiens) (P20309 whole entry, looked up): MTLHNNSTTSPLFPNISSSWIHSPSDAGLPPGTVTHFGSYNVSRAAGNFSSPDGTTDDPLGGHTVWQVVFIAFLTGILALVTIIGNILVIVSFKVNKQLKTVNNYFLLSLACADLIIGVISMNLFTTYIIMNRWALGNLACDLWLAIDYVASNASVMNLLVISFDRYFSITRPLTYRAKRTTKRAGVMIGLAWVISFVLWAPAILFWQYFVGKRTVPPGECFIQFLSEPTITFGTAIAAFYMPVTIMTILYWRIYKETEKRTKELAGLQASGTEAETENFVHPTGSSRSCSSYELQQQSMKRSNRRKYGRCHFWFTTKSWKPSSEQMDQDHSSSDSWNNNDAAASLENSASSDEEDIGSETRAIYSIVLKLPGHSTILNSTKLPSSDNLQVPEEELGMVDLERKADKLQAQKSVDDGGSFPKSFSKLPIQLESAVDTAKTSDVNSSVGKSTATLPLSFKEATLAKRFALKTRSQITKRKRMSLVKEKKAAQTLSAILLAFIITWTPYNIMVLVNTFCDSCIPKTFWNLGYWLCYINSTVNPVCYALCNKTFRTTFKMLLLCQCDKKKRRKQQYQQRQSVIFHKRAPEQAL
Chain of human Leukotriene B4 Receptor 1 (LTB4-BLT1), LTB4R (gene 1241) (Q15722 whole entry, looked up): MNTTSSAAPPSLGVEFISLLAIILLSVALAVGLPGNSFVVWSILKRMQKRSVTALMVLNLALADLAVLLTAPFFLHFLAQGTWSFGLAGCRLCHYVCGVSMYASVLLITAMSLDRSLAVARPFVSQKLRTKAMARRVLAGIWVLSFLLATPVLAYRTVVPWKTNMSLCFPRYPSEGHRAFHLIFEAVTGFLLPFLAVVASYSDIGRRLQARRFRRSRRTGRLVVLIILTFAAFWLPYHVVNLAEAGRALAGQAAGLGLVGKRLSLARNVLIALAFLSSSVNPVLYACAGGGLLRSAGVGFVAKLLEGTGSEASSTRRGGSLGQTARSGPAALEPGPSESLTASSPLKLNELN
Chain of human Muscarinic, M4 Receptor, CHRM4 (gene 1132) (P08173 whole entry, looked up): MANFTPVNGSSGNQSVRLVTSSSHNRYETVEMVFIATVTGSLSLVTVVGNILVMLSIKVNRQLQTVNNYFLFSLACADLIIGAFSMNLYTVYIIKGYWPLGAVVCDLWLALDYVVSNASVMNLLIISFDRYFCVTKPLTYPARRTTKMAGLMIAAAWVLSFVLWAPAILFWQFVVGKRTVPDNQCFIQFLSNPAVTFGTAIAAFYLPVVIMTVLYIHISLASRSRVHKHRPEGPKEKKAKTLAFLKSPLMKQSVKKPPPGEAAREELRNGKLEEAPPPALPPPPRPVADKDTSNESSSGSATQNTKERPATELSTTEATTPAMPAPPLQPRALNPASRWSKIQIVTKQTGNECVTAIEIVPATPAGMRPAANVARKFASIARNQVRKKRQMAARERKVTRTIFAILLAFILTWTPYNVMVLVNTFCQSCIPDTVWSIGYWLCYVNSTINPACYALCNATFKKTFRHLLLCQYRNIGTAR
Chain of Muscarinic acetylcholine receptor M2 (Homo sapiens) (P08172 whole entry, looked up): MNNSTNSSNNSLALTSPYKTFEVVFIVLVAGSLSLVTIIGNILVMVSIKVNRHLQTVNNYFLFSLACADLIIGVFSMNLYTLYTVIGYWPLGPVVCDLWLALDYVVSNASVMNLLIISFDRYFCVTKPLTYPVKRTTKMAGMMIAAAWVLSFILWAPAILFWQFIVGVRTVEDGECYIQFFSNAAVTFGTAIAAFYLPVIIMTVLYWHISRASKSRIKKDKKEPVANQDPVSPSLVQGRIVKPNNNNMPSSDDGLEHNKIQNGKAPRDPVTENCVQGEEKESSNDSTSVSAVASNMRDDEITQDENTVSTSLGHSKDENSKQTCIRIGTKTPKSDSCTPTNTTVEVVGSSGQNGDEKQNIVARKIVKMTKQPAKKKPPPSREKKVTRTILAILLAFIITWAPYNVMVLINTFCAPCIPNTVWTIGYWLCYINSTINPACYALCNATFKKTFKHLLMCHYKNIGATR
Chain of human Neurokinin, NK2 Receptor, TACR2 (gene 6865) (P21452 whole entry, looked up): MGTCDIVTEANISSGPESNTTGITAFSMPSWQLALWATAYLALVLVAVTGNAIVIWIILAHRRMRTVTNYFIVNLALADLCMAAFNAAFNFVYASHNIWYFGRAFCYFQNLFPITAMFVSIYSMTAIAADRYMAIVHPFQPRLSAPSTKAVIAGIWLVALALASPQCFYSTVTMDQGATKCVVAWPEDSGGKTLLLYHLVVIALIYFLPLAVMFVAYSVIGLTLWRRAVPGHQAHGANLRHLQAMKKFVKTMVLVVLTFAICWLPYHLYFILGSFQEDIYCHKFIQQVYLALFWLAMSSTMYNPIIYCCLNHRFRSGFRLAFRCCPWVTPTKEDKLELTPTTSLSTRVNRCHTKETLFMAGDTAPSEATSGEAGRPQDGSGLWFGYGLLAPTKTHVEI
Chain of human Opioid Receptor Delta 1 (Opiate D1), OPRD1 (gene 4985) (P41143 whole entry, looked up): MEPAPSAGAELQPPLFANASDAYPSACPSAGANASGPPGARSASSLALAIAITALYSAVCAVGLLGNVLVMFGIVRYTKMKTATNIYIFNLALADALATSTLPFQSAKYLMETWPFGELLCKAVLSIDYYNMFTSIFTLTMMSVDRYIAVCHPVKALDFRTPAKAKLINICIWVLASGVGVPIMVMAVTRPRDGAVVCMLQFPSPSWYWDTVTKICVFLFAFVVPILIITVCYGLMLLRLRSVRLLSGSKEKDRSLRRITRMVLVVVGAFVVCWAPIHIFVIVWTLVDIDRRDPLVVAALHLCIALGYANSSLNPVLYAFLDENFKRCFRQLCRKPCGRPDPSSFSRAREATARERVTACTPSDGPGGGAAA
Chain of Muscarinic acetylcholine receptor M5 (Homo sapiens) (P08912 whole entry, looked up): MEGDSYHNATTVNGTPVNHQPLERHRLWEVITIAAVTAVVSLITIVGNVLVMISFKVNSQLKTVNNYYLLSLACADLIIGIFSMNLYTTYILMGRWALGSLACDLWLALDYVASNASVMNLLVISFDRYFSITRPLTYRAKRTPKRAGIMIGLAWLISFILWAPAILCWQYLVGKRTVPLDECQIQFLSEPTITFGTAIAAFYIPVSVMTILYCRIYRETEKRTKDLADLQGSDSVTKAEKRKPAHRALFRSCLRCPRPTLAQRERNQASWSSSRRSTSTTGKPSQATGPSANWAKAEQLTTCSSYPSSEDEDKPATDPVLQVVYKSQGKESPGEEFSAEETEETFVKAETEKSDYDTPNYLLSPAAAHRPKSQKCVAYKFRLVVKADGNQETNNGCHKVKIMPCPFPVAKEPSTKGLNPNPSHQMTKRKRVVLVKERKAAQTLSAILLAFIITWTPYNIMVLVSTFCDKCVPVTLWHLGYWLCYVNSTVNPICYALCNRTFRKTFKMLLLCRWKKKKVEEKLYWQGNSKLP
Chain of Neuropeptide Y receptor type 2 (Homo sapiens) (P49146 whole entry, looked up): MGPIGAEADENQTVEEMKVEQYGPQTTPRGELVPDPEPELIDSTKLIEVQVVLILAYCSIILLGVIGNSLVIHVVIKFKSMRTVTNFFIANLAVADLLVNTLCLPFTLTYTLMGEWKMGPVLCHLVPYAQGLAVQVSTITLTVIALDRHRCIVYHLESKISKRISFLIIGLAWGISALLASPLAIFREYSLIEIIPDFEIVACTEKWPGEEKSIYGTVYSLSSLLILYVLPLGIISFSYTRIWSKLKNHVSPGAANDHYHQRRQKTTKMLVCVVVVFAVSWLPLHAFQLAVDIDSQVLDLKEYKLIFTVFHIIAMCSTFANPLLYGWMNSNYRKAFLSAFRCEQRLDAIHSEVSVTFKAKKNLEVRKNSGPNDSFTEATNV
Chain of human Neuropeptide Receptor Y1 (NPY1), NPY1R (gene 4886) (P25929 whole entry, looked up): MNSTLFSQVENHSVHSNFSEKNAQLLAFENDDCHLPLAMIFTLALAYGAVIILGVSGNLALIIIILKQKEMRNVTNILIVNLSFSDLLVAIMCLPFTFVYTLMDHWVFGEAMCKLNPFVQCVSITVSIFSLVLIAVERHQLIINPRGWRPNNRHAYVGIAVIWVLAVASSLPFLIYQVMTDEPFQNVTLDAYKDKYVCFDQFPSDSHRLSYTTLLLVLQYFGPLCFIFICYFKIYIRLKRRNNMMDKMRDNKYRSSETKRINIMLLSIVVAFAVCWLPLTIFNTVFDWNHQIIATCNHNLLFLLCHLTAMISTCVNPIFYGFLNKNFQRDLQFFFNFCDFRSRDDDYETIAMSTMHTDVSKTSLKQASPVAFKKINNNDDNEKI
Chain of human Neurotensin Receptor (NTS), NTSR1 (gene 4923) (P30989 whole entry, looked up): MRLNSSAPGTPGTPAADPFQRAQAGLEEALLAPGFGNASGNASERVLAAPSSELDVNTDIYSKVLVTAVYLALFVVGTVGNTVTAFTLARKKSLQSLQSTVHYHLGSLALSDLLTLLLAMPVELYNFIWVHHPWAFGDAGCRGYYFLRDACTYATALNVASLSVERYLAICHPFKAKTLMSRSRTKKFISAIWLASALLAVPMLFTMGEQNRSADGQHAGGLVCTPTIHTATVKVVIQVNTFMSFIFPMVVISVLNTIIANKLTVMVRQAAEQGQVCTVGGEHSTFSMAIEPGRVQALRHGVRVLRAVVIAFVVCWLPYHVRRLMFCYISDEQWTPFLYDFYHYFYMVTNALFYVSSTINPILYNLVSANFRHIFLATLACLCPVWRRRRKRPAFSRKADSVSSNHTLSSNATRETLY

`CCOc1cccc(-n2cc(C(=O)N3CCN(c4cc(C(=O)O)c5ccccc5c4)CC3)nc2-c2ccc(C)cc2)c1`: the half-maximal activity concentration (AC50) in experiment [1] was 26.1 µM (active); in experiment [2], 7.6 µM (active); in experiment [3] it was 9.02 µM (active).
As to `Nc1ccc(Nc2ccccc2)cc1`, the AC50 in experiment [4] was 25 µM (active); in experiment [5], 25 µM (active); in [1], 16.6 µM (active). In addition, in experiment [6], the molecule was classed as inactive.
`O=C(CCCCCCCCc1cccnc1)N1CCC(C=C(c2ccccc2)c2ccccc2)CC1`: the call in [4] was inactive.
With `CCOC(=O)COc1ccc2c(c1)CC(NCC(O)c1cccc(Cl)c1)CC2` (stereo not given), the half-maximal activity concentration (AC50) is 3.78 µM (active) in experiment [4]; 3.68 µM (active) in experiment [5]; 1.92 µM (active) in [1]; 3.75 µM (active) in [6]; 21.7 µM (active) in [2].
On to `CCc1cc(SCc2sc(-c3ccc(C(F)(F)F)cc3)nc2CN2CCN(c3ccc(OC)cc3)CC2)ccc1OCC(=O)O`, for which the AC50 in [7] is 37.3 µM (active); in experiment [1], 35.7 µM (active); in experiment [6] it was 9.13 µM (active); in experiment [3], 7.88 µM (active).
Turning to `Cc1[nH]cnc1C[C@H]1CCc2c(C)c3ccccc3n2C1=O`, the molecule was called inactive in [7], in experiment [1] and in experiment [2]. Moreover, the AC50 in [4] was 15.5 µM (active); in experiment [6] it was 11.9 µM (active).
Consider `O=P(OC(CCl)CCl)(OC(CCl)CCl)OC(CCl)CCl`, for which the AC50 in experiment [2] was 12.5 µM (active).
As to `CNS(=O)(=O)c1cc(C(=O)N2CCC(CCN3C4CCC3CC(n3c(C)nc5ccccc53)C4)(c3cccc(F)c3)CC2)c(Cl)cc1F` (stereo not given), the concentration at half-maximal activity (AC50) in experiment [5] is 9.16 µM (active); in experiment [2], 1.71 µM (active). Further, the outcome in [6] was inactive.
In the case of `CC/C(=C\C(=N/O)C(N)=O)C(C)[N+](=O)[O-]` (stereo not given), the molecule was classed as inactive in experiment [2].
Still for that read-out and setting: then `Cn1c(=O)cc(Oc2ccc(F)cc2F)c2cnc(NCC(C)(C)O)nc21`, with “inactive”; and `CC(C)=CCCC(C)=CC=O`, with “inactive”.
As for `On1ccccc1=S`, the AC50 in experiment [2] was 8.14 µM (active).
Turning to `COc1cccc(-c2ccc(/C=C\CN3CCCCCC3)cc2Cl)c1`, the AC50 in experiment [7] was 14.5 µM (active); in experiment [4] it was 2.41 µM (active); in experiment [5], 0.427 µM (active); in experiment [1], 1.22 µM (active); in experiment [6], 6.57 µM (active); in experiment [3], 15.5 µM (active). In addition, the outcome in [2] was inactive.
In the case of `CCCN(C1CCN(C(=O)C2CCNCC2)CC1)[C@@H]1CCc2ccc(OC)cc2C1`, in [7], the molecule was classed as inactive. For the same molecule, the AC50 in experiment [4] is 0.00453 µM (active); in experiment [5], 0.00539 µM (active); in [1], 0.00683 µM (active); in [6], 0.0807 µM (active).
Regarding `O=C(O)c1cccc(N(Cc2cccnc2)c2ccc(OC(F)F)c(OC(F)F)c2)c1`, the call in experiment [2] was inactive.
For the molecule `Cc1ccc(C)c(O)c1`, the AC50 in [8] is 9.84 µM (active).
For the molecule `O=C(O)CC(O)C(=O)O` (stereo not given), the molecule was called inactive in experiment [5] and in experiment [3].
In the case of `Cc1ccc(S(=O)(=O)O)cc1C`, in experiment [7], the call was inactive.
For `CC(C)c1cccc(C(C)C)c1N1C(=O)c2ccc(O)cc2C1=O`, in [9], the result was inactive.
Take `CCC(C)(C)C(=O)O[C@H]1C[C@@H](C)C=C2C=C[C@H](C)[C@H](CC[C@@H]3C[C@@H](O)CC(=O)O3)[C@H]21`: the outcome in experiment [3] was inactive.
In the case of `CN(C)c1ccc(N=NS(=O)(=O)O)cc1`, the outcome in [6] and in experiment [10] was inactive. The concentration at half-maximal activity (AC50) in experiment [2] was 0.656 µM (active).
As to `C=CCCCCCCCCC(=O)O`, the call in experiment [9] was inactive.
As to `CCn1nc(Cc2ccccc2)cc1C1CCN(C[C@H]2C[C@H](N(C)[C@@H](C(=O)O)C(C)C)C[C@@H]2c2cccc(F)c2)CC1`, the AC50 in [2] is 20.8 µM (active).
Take `CC[C@H]1CC[C@H](NCc2cc3c(cc2OC)[C@H]2C[C@H]2C(=O)N3C)[C@H](c2ccccc2)N1`: the half-maximal activity concentration (AC50) was 12.3 µM (active) in experiment [4], 0.835 µM (active) in experiment [5], 2.31 µM (active) in [1] and 7.73 µM (active) in experiment [6].
As to `CCN(C(=O)c1cc(C)cc(OC[C@H](C)Nc2ccncc2)c1)C(C)C`, the concentration at half-maximal activity (AC50) in experiment [7] was 5.9 µM (active); in [4], 16.9 µM (active); in [5], 10.6 µM (active); in [1], 11.3 µM (active).
As for `CCOC(=O)c1ccc(C2CCC(NC[C@H](O)COc3ccc(O)c(NS(C)(=O)=O)c3)CC2)cc1` (stereo not given in full), the concentration at half-maximal activity (AC50) in experiment [4] is 18 µM (active); in experiment [5], 4.31 µM (active); in experiment [1] it was 11.9 µM (active); in experiment [6], 3.42 µM (active); in experiment [2], 5.98 µM (active).
`COCCOc1cc2cc(C(=O)NC3CCN(C(C)C)CC3)n(CC(=O)Nc3ccc(Cl)cn3)c2cn1`: the molecule was classed as inactive in experiment [1], in experiment [6] and in experiment [2].

These data come from PubChem BioAssay (EPA / NIEHS).
